# Assay outcomes from PubChem BioAssay.
# FMDV inh: High Throughput Screening for Foot and Mouth Disease Virus Antivirals. FMDV antiviral cell-based qHTS. Potency, µM (titrated, usually from 57.9 µM), actives largely listed as inhibitors. actives 1.2% (n = 410,000); calls by dose curve; tested in HEK293T cells; also: read-out not given here; nearly all actives have a fitted effect of over 45% in size
# VACV Venus inh: qHTS for Stage-Specific Inhibitors of Vaccinia Orthopoxvirus: Venus Reporter Primary qHTS; Vaccinia virus Venus reporter expression, fluorescence; Potency, µM (titrated, usually from 36.5 µM), usual class: inhibitors; actives 0.46% (n = 330,000); AID 720580, 2013; calls by dose curve; tested in A549 cells; also: nearly all actives have a fitted effect of over 30% in size
# Marburg entry inh: qHTS for inhibitors of binding or entry into cells for Marburg Virus | Potency, µM (series often up to 37.8 µM), hits mostly inhibitors | Marburg virus pseudotyped entry inhibition, cell reporter | actives 1.8% (n = 300,000); calls by dose curve; tested in HEK293 cells
# VACV mCherry inh: qHTS for Stage-Specific Inhibitors of Vaccinia Orthopoxvirus: mCherry Reporter Primary qHTS; Vaccinia virus mCherry reporter infection, fluorescence; Potency, µM (highest dose often 36.5 µM), usual class: inhibitors; actives 0.63% (n = 310,000); calls by dose curve; tested in A549 cells; also: nearly all actives have a fitted effect of over 35% in size
# LASV entry inh: qHTS for Inhibitors of binding or entry into cells for Lassa Virus; Potency, µM (top dose mostly 37.9 µM), most hits filed as inhibitors; actives 1.2% (n = 300,000); AID 540256, 2011; Lassa virus pseudotype entry inhibition, cell reporter; calls by dose curve; tested in HEK293 cells; also: nearly all actives have a fitted effect of over 50% in size
# HCMV inh: qHTS Assay for inhibitors of the human cytomegalovirus (HCMV); HFF cells, HCMV-luciferase reporter, 72 h; hits give low values; activity change, negative = inhibition, % at 57.5 µM; actives 4.5% (n = 410,000); AID 1259415, 2018; in the data active = activity change below about -60%; inconclusive = no clear call, values can overlap the other calls; inactive = above about -39%
#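 Two-dose cell screen: HFF monolayers treated with compounds and infected with luciferase-expressing HCMV at 1 PFU/cell, 72 h at 37C, then lysed for luciferase measurement.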
# Hits are given with their value; . = inactive; ? = inconclusive; / = no result shown; + = active, no number; ! = not active in a repeat; [ ] = another dose, or the depositor's remark. Hits are enriched below; roughly 6.5% of the tested compounds scored in any of these assays.
SMILES,FMDV inh,VACV Venus inh,Marburg entry inh,VACV mCherry inh,LASV entry inh,HCMV inh
Cc1cc(N/N=C/c2ccc([N+](=O)[O-])o2)nc2ccccc12,.,.,?,?,.,-79
O=C1NC(Cc2ccc(O)cc2)c2nc3ccc(Cl)cc3c(=O)n2-c2cc3ccccc3cc21 (stereo not given),?,?,/,.,/,-105.5
C[C@H]1C[C@@H](C)O[C@@]2(C1)C(=O)N(Cc1ccc(F)cc1)c1ccccc12,/,/,.,/,/,/
N#Cc1c(Cl)nsc1NN,.,.,.,.,.,-104
COc1ccccc1-c1ccnc(-n2ncc(C(=O)NCc3cccc(C)n3)c2C)n1,.,.,/,.,/,/
CCCN(CC(=O)Nc1ccccc1C)C(=O)/C=C/c1ccc(S(=O)(=O)N2CCCCCC2)cc1,.,.,11µM,.,.,.
CC(=O)OC[C@H]1O[C@H](C#Cc2ccc(C)cc2C)C=C[C@@H]1OC(C)=O,/,/,.,/,/,/
Cc1cc(C)c[n+](CC(=O)c2cc3ccccc3oc2=O)c1,.,.,.,.,.,-98.4
Clc1ccc2[nH]cc(-c3nnnn3-c3ccc4ccccc4c3)c2c1,.,.,?,.,.,-62
O=C(Nc1ccccc1)c1ccc(-c2ccc(Br)cc2)o1,.,/,.,/,?,.
CCN(C(=O)Cn1ncc2c(=O)oc3ccccc3c21)c1ccccc1F,.,.,?,.,.,.
COCCNC(=O)c1cc(-c2ccc(-c3ccccc3)cc2)nc2ccccc12,.,.,?,?,?,-77
Cc1nc2cc(-c3cccc(F)c3)nn2c(C)c1CCC(=O)Nc1ccccc1C(N)=O,?,.,?,.,?,.
Cc1ccccc1OCc1nnc(SCc2cc(=O)c3cc(F)ccc3[nH]2)n1C,?,.,/,.,.,-61.6
CC(NC(=O)c1cccc(Br)c1)c1ccccc1 (stereo not given),.,.,?,.,.,-69.9
NC(N)=N/N=C/c1ccc(N(c2ccccc2)c2ccccc2)cc1,31.6µM,10µM,/,?,/,-97.5
Cc1ccc(S(=O)(=O)N(C)C)cc1NC(=S)NC(=O)C12CC3CC(CC(C3)C1)C2,?,.,?,.,.,-63.1
CCc1ccccc1NC(=O)Cn1ccn(-c2cc(C)cc(C)c2)c(=O)c1=O,.,.,/,.,.,-64
C=C[C@@H](C)[C@](C)(O)c1ccccc1,/,/,.,/,/,/
O=C(c1ccc2c(c1)N(Cc1ccccc1)C(=O)c1ccccc1S2(=O)=O)N1CCOCC1,.,.,.,.,.,.
COc1ccc(CC(C)CC(=O)NCCc2ccc(OC)c(OC)c2)cc1 (stereo not given),.,/,/,/,/,-61
Cc1ccc(S(=O)(=O)Nc2ccccc2C(=O)Nc2nc(-c3ccc(F)cc3)cs2)cc1,.,?,2.8µM,?,3.3µM,-103
Cc1ccc(C(=O)Nc2sc(C)c(-c3ccccc3)c2C(N)=O)cc1[N+](=O)[O-],1.78µM,.,?,.,?,?
C=CCN1C(=S)N=NC1c1ccccc1 (stereo not given),/,/,.,/,/,/
CCCc1cnc(NCCNCC(O)COc2ccc(Cl)c(Cl)c2)nc1 (stereo not given),?,.,?,?,.,-98
SMILES,FMDV inh,VACV Venus inh,Marburg entry inh,VACV mCherry inh,LASV entry inh,HCMV inh
C(=Nc1ccc(/C=C/c2ccnc3ccccc23)cc1)c1cccs1,/,.,/,.,/,/
COc1cc(OC)cc(-c2cc3nc(C)c(CCC(=O)Nc4ccc(C(C)=O)cc4)c(C)n3n2)c1,?,.,?,.,?,?
Cc1nc(NS(=O)(=O)c2ccccc2)sc1C(=O)NNS(=O)(=O)c1ccccc1,.,.,.,.,.,.
O=[N+]([O-])c1ccn(-c2nc(-c3ccccc3)cc(C(F)(F)F)n2)n1,.,.,.,.,.,.
CCCCn1nc(NC(=O)c2cccc(Cl)c2)c2cc3ccc(C)cc3nc21,.,.,.,.,.,.
CCN(CC)c1ccc(/C=N\NC(=O)c2cccc3cc[nH]c23)cc1,.,?,.,.,?,-63
Cn1nnnc1SCCCNCc1cc(Br)ccc1OCc1ccccc1F,?,.,?,.,.,?
c1ccc(N2CCN(c3c4c(nc5ncnn35)CCC4)CC2)cc1,?,/,?,/,.,-62
O=C(COc1ccc(Br)cc1)N1CCN(Cc2c[nH]c3ccccc23)CC1,.,?,?,14.1µM,?,.
COc1ccc(CN2CCOc3ccc(CN4CCC(O)(c5cccnc5)CC4)cc3C2)c(C)c1C,.,.,/,.,/,/
Cc1ccccc1OCC(=O)Nc1nnc(-c2ccncc2)s1,.,.,.,.,.,-93
O=C1CC(N(CCc2ccccc2)C(=S)Nc2cc(Cl)ccc2Cl)C(=O)N1c1c(Cl)cccc1Cl (stereo not given),.,?,12.6µM,?,?,.
O=C1N[C@@H](Cc2ccccc2)COC(=O)[C@@H](Cc2ccc(F)cc2)CC/C=C/C[C@H]1CC(=O)N(CCO)Cc1ccccc1,?,11.2µM,/,?,/,.
Cc1ccc(-n2ncc(C(=O)Nc3cc(Cl)ccc3Cl)c2C2CCNCC2)cc1,.,.,?,.,?,-87.2
N#CC1C(=O)N=C(SCC(=O)c2ccc(Br)cc2)N=C1c1cccs1 (stereo not given),/,/,.,/,/,/
Nc1nonc1-n1nnc(C(=O)N/N=C/c2ccc(F)cc2)c1-c1cccs1,.,.,.,.,.,+
CN(Cc1ccccc1)C(C(=O)NC1CCCCC1)c1ccc(Cl)cc1 (stereo not given),.,.,.,.,.,.
CC(C)(C)c1ccc(-c2cc(NC(=O)Cc3c[nH]c4ccccc34)ccc2Nc2cccnc2)cc1,/,/,/,/,/,.
O=C(c1cccs1)N(CCN1CCCCC1)CC1CCCN(C2CCCC2)C1 (stereo not given),.,/,/,/,/,.
CC1(C)CC(=O)c2cc(C(=O)Nc3cccc4ccccc34)c(=O)[nH]c2C1,/,.,/,.,/,/
COc1ccc(Cl)cc1NC(=O)CCc1c(C)nc2c(c1C)c(=O)n(C)c(=O)n2C,.,.,.,.,.,.
CCOC(=O)N1CCN(C(=O)c2ccccc2NC(=O)COc2ccccc2)CC1,?,.,.,.,.,-60.2
O=C1NC(=O)N(c2ccc(Cl)cc2)C(=O)/C1=C/c1ccc2c(c1)CCN2Cc1ccccc1Cl,.,.,.,.,.,.
CN(C)CCC(c1ccc(Cl)cc1)c1ccccn1 (stereo not given),.,.,2.8µM!,.,.,.
COc1ccccc1NS(=O)(=O)c1ccc2c(c1)N(C(C)=O)CC(C)S2 (stereo not given),.,/,/,/,/,?
Cc1ccccc1NS(=O)(=O)c1ccc(C(=O)NCC(c2ccccc2)N(C)C)cc1 (stereo not given),.,.,11.2µM,.,.,.
COC(=O)Cn1c(CN2CCc3ccccc3C2)nc2c1c(=O)n(C)c(=O)n2C,?,.,/,.,/,-66
